Reference: PubChem BioAssay (Tox21)
Unmarked numbers belong to inactive results. Results filed as inconclusive are left out. Entries that show only a call come without a potency. Activity calls are given as the source filed them. The call rests on the fitted dose curve; in most records, active means well fitted curve in the direction sought with a large enough effect in the repeat runs; inconclusive means weak or mixed curves; inactive means no such curve, though single readings can be large; an effect the other way counts as inactive or inconclusive.

Key:
[1] = qHTS RealTime-Glo MT Cell Viability Assay in HepG2 cells - 40 hour (AID 1224870); further: nearly all actives have a fitted effect of over 50% in size
In short: (§1)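 Real-time viability: cells seeded at 600 per well together with NanoLuc and cell-permeant prosubstrate, compounds added after 5 h incubation. Luminescence tracked at 0, 8, 16, 24, 32 and 40 h of exposure.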

[2] = A CellTox Green Cytotoxicity Assay to monitor cytotoxicity in HEK293 cells - 40 hour (AID 1224871); further: nearly all actives have a fitted effect of over 45% in size
In short: (§2)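 Cells (HEK293, 600/well) and dye reagent are dispensed together. After 5 h at 37 C, 23 nL compound is pinned in. Plates stay at 37 C for 40 h with fluorescence read at 0h, 8h, 16h, 24h, 32h and 40h.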

[3] = qHTS RealTime-Glo MT Cell Viability Assay in HEK293 cells - 16 hour (AID 1224872); further: top concentration of the series differs between compounds; nearly all actives have a fitted effect of over 50% in size
In short: (§3)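 Viability tracked continuously by luminescence as live cells reduce a prosubstrate for NanoLuc; HEK293 cells preincubated 5 h, compound-treated at 37 C, and read at 0, 8, 16, 24, 32 and 40 h.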

[4] = qHTS RealTime-Glo MT Cell Viability Assay in HepG2 cells - 8 hour (AID 1224873); further: nearly all actives have a fitted effect of over 55% in size
In short: as §1

[5] = qHTS RealTime-Glo MT Cell Viability Assay in HEK293 cells - 40 hour (AID 1224874); settings: RealTime-Glo luminescence; max response: active compounds read low; further: nearly all actives have a fitted effect of over 50% in size
In short: (§4)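 Real-time viability in HEK293: signal arises when living cells convert a prosubstrate for NanoLuc in the medium, so luminescence tracks viable cell number. Compound (23 nL, DMSO) added 5 h post-seeding; kinetic reads at 0–40 h, 37 C.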

[6] = A CellTox Green Cytotoxicity Assay to monitor cytotoxicity in HEK293 cells - 24 hour (AID 1224875); further: series mostly up to about 77 µM; nearly all actives have a fitted effect of over 45% in size
In short: as §2

[7] = A CellTox Green Cytotoxicity Assay to monitor cytotoxicity in HepG2 cells - 16 hour (AID 1224876); further: nearly all actives have a fitted effect of over 45% in size
In short: (§5)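 Cells and non-lytic dye reagent are dispensed together (600 HepG2 cells/well) and incubated 5 h before DMSO compound transfer. Kinetic fluorescence is then recorded in the same wells during 40 h at 37 C.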

[8] = qHTS RealTime-Glo MT Cell Viability Assay in HepG2 cells - 32 hour (AID 1224877); further: nearly all actives have a fitted effect of over 55% in size
In short: (§6)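 Viability was tracked continuously by NanoLuc luminescence from prosubstrate reduced by living HepG2 cells, at successive time points over 40 h of compound exposure. Cells with reagent were preincubated 5 h at 37 °C before compound addition.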

[9] = A CellTox Green Cytotoxicity Assay to monitor cytotoxicity in HepG2 cells - 24 hour (AID 1224878); further: nearly all actives have a fitted effect of over 45% in size
In short: as §5

[10] = qHTS RealTime-Glo MT Cell Viability Assay in HEK293 cells - 0 hour (AID 1224880); further: nearly all actives have a fitted effect of over 45% in size; further: potency means the concentration at half of the fitted maximal effect
In short: as §4

[11] = A CellTox Green Cytotoxicity Assay to monitor cytotoxicity in HEK293 cells - 32 hour (AID 1224881); further: nearly all actives have a fitted effect of over 40% in size
In short: as §2

[12] = A CellTox Green Cytotoxicity Assay to monitor cytotoxicity in HepG2 cells - 0 hour (AID 1224882); further: nearly all actives have a fitted effect of over 35% in size
In short: as §5

[13] = A CellTox Green Cytotoxicity Assay to monitor cytotoxicity in HepG2 cells - 32 hour (AID 1224883); further: nearly all actives have a fitted effect of over 50% in size
In short: as §5

[14] = qHTS RealTime-Glo MT Cell Viability Assay in HepG2 cells - 16 hour (AID 1224885); further: nearly all actives have a fitted effect of over 50% in size
In short: as §6

[15] = qHTS RealTime-Glo MT Cell Viability Assay in HEK293 cells - 24 hour (AID 1224886)
In short: as §3

[16] = qHTS RealTime-Glo MT Cell Viability Assay in HEK293 cells - 8 hour (AID 1224887)
In short: as §4

[17] = A CellTox Green Cytotoxicity Assay to monitor cytotoxicity in HEK293 cells - 16 hour (AID 1224888); further: nearly all actives have a fitted effect of over 35% in size
In short: as §2

[18] = qHTS RealTime-Glo MT Cell Viability Assay in HepG2 cells - 0 hour (AID 1224889); further: nearly all actives have a fitted effect of over 50% in size; further: potency means the concentration at half of the fitted maximal effect
In short: as §6

[19] = A CellTox Green Cytotoxicity Assay to monitor cytotoxicity in HEK293 cells - 8 hour (AID 1224884); further: nearly all actives have a fitted effect of over 35% in size
In short: as §2

[20] = A CellTox Green Cytotoxicity Assay to monitor cytotoxicity in HepG2 cells - 40 hour (AID 1224879); further: nearly all actives have a fitted effect of over 40% in size
In short: as §5

SMILES | Potency [1] | Potency [2] | Potency [3] | outcome [4] | max response [5] | Potency [6] | Potency [7] | Potency [8] | Potency [9] | Potency [10] | Potency [11] | Potency [12] | Potency [13] | outcome [14] | Potency [15] | Potency [16] | Potency [17] | Potency [18] | Potency [19] | Potency [20]
CCCCCC1CCC(=O)O1 (stereo not drawn) | inactive | inactive | inactive | inactive | 24.1% | inactive | inactive | inactive | inactive | inactive | inactive | inactive | inactive | inactive | inactive | inactive | inactive | inactive |  | 
CCN(CC)CC(=O)OCC(=O)[C@@]1(O)CC[C@H]2[C@@H]3CCC4=CC(=O)CC[C@]4(C)[C@H]3[C@@H](O)C[C@@]21C | inactive | inactive | inactive | inactive | -1.53% | inactive | inactive | inactive | inactive | 1900 nM (active) | inactive | inactive | inactive | inactive |  | inactive | inactive | 1070 nM (active) |  | 
C/C=C1\[C@H]2C=C(C)C[C@]1(N)c1ccc(=O)[nH]c1C2 | inactive | inactive | inactive | inactive | -2.81% | inactive | inactive | inactive | inactive | inactive | inactive | inactive | inactive | inactive | inactive | inactive | inactive | inactive | inactive | 
CC(=O)Nc1cccc(N)c1 | inactive | inactive | inactive | inactive | 15% | inactive | inactive | inactive | inactive | inactive | inactive | inactive | inactive | inactive | inactive | inactive | inactive | inactive | inactive | 
CC1(COc2ccc(CC3SC(=O)NC3=O)cc2)CCCCC1 (stereo not drawn) | inactive | inactive | inactive | inactive | 1.6% |  | inactive | inactive | inactive | inactive |  | inactive | inactive | inactive |  | inactive | inactive | inactive | inactive | 
CC(C(=O)O)c1ccc2c(c1)Cc1cccnc1O2 (stereo not drawn) | inactive | inactive | inactive | inactive | 1.21% | inactive | inactive | inactive | inactive | inactive | inactive | inactive | inactive | inactive | inactive | inactive | inactive | inactive | inactive | 
O=C(OCCOCCOCCOC(=O)c1ccccc1)c1ccccc1 | inactive | inactive | inactive | inactive | 13.2% | inactive | inactive | inactive |  | inactive | inactive | inactive |  |  | inactive |  | inactive | inactive | inactive | 
CC/C=C/CCO | inactive | inactive | inactive | inactive | -11.5% | inactive | inactive | inactive | inactive |  |  | inactive | inactive | inactive | inactive | inactive | inactive | inactive | inactive | 
CCCCCCCCCCCCSCCOCCO | inactive | inactive | inactive | inactive | -17.3% | inactive | inactive | inactive | inactive |  | inactive | inactive | inactive |  |  | inactive | inactive | inactive | inactive | inactive
CC1(C)[C@@H]2CC[C@]3(C2)[C@@H]1C(=O)CCC3(C)C | inactive | inactive | inactive | inactive | 3.71% | inactive | inactive | inactive | inactive | inactive |  | inactive | inactive |  | inactive | inactive | inactive | inactive |  | 
O=C(O)CNc1ccccc1 | inactive | inactive | inactive | inactive | 5.54% | inactive | inactive | inactive | inactive |  | inactive | inactive | inactive | inactive | inactive | inactive | inactive | inactive |  | inactive
NC(=O)c1ccccc1 | inactive | inactive | inactive | inactive | 1.7% | inactive | inactive | inactive | inactive | inactive | inactive | inactive | inactive | inactive |  | inactive | inactive | inactive | inactive | 
CC1(C)C(=O)NC(=O)N1CO | inactive | inactive | inactive | inactive | 9.14% | inactive | inactive | inactive | inactive | inactive | inactive | inactive | inactive | inactive |  | inactive | inactive | inactive | inactive | 
Cc1ccc(Cl)c(OCC(O)CNC(C)(C)C)c1 (stereo not drawn) | inactive | inactive |  | inactive | 1.75% | inactive | inactive | inactive | inactive |  | inactive | inactive | inactive | inactive | inactive | inactive | inactive | inactive | inactive | inactive
C1=COCCC1 | inactive | inactive |  | inactive | 1.01% | inactive | inactive | inactive | inactive | inactive |  | inactive | inactive |  | inactive | inactive | inactive | inactive | inactive | inactive
COc1ccc(CN(CCN(C)C)c2ncccn2)cc1 | inactive | inactive |  | inactive | 4.01% | inactive | inactive | inactive | inactive | inactive |  | inactive | inactive |  | inactive | inactive |  | inactive | inactive | inactive
